High-throughput results as filed in PubChem BioAssay.
Vaccinia mCherry: qHTS for Stage-Specific Inhibitors of Vaccinia Orthopoxvirus: mCherry Reporter Primary qHTS; Vaccinia virus mCherry reporter infection, fluorescence; Potency, µM (highest dose often 36.5 µM), for the others: at the top dose activity change, negative = inhibition, hits mostly inhibitors; actives 0.63% (n = 310,000); AID 720579, 2013; calls by dose curve; tested in A549 cells; also: potency is read from the fitted curve at half-maximal effect; nearly all actives have a fitted effect of over 35% in size
HCMV inh: qHTS Assay for inhibitors of the human cytomegalovirus (HCMV); actives 4.5% (n = 410,000); activity change, negative = inhibition, % at 57.5 µM; HFF cells, HCMV-luciferase reporter, 72 h; stronger effect = lower value; AID 1259415, 2018; in the data active = activity change below about -60%; inconclusive = no clear call, values can overlap the other calls; inactive = above about -39%
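Luciferase read-out from HCMV-luciferase-infected HFFs (MOI 1 PFU/cell) 72 h post infection at 37C; compounds added after 16 h cell attachment; activity normalized between buffer-only basal and Salinomycin (10uM) inhibitor controls.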
FMDV antiviral: High Throughput Screening for Foot and Mouth Disease Virus Antivirals; FMDV antiviral cell-based qHTS; Potency, µM (highest dose often 57.9 µM), without a hit: top-dose activity change, negative = inhibition, most hits filed as inhibitors; actives 1.2% (n = 410,000); calls by dose curve; tested in HEK293T cells; also: read-out not given here; potency is read from the fitted curve at half-maximal effect; nearly all actives have a fitted effect of over 45% in size
VACV Venus inh: qHTS for Stage-Specific Inhibitors of Vaccinia Orthopoxvirus: Venus Reporter Primary qHTS | Vaccinia virus Venus reporter expression, fluorescence | Potency, µM (series often up to 36.5 µM), without a hit: at the top dose activity change, negative = inhibition, actives largely listed as inhibitors | actives 0.46% (n = 330,000); calls by dose curve; tested in A549 cells; also: potency is read from the fitted curve at half-maximal effect; nearly all actives have a fitted effect of over 30% in size
Marburg entry inh: qHTS for inhibitors of binding or entry into cells for Marburg Virus | Marburg virus pseudotyped entry inhibition, cell reporter | Potency, µM (series often up to 37.8 µM), for the others: at the top dose activity change, negative = inhibition, actives largely listed as inhibitors | actives 1.8% (n = 300,000); calls by dose curve; tested in HEK293 cells; also: potency is read from the fitted curve at half-maximal effect
Lassa entry inh: qHTS for Inhibitors of binding or entry into cells for Lassa Virus | Lassa virus pseudotype entry inhibition, cell reporter | Potency, µM (top dose mostly 37.9 µM), for inactives: at the top dose activity change, negative = inhibition, actives largely listed as inhibitors | actives 1.2% (n = 300,000) | AID 540256, 2011; calls by dose curve; tested in HEK293 cells; also: potency is read from the fitted curve at half-maximal effect; nearly all actives have a fitted effect of over 50% in size
An asterisk follows results filed as active; i = inactive; ? = inconclusive; . = no result given; ! = not active in a repeat; [ ] = remark or other dose. Rows were chosen to be rich in hits. Some 6.5% of all compounds tested hit in one or more screens of this group. % is scaled to controls: 0 for no effect and ±100 for the full control effect.

SMILES	Vaccinia mCherry	HCMV inh	FMDV antiviral	VACV Venus inh	Marburg entry inh	Lassa entry inh
COc1ccccc1C1c2c(-c3ccc(Cl)cc3)n[nH]c2C(=O)N1c1ccc(C)cc1 (stereo unspecified)	-11.6%	-105.0*	?	-5.1%	?	?
Cc1ccc(C(C(=O)NC2CCCCC2)N(C(=O)CCCC(=O)Nc2ccccn2)c2ccc3c(c2)OCCO3)cc1 (stereo unspecified)	.	-62.7*	28.2%	.	19.9%	-11.3%
O=C(c1ccco1)N1CCC2(CCCN(c3ccncc3)C2)CC1	.	.	-23.9%	.	.	.
COC(=O)c1ccccc1NC1=C/C(=N\S(=O)(=O)c2ccc(C(=O)O)cc2)c2ccccc2C1=O	25.1µM*	.	?	?	?	?
CC#C[C@]1(O)CC[C@H]2[C@@H]3CCC4=CC(=O)CCC4=C3[C@@H](c3ccc(N(C)C)cc3)C[C@@]21C	-5.6%	113.7	-22.5%	-14.1%	10µM*!	8.2µM*!
O=S1(=O)c2ccc(Br)cc2OC[C@H](c2ccccc2)N1Cc1ccccc1	.	-3.1	.	.	.	?
CN1C2CCC1C(C(=O)Oc1ccccc1)C(c1ccc(Cl)cc1)C2 (stereo unspecified)	.	-76.7*	.	.	.	.
COCCn1c(=O)c(-c2ccc(OC)cc2)nc2cnc(N3CCN(C)CC3)nc21	.	.	1.2%	.	.	.
CCC(Oc1ccccc1)C(=O)Nc1nnc(S(=O)(=O)N(CC)CC)s1 (stereo unspecified)	-4.4%	-2.5	-9.0%	-1.7%	.	7.9%[46.1 µM]
O=C(N[C@H](C(=O)N1CCC[C@H]1C(=O)NCCc1ccccc1Cl)c1ccccc1)c1ccco1	.	-22.2	.	.	.	.
C=C(C)COc1ccc(-c2n[nH]c(C)c2-c2ccc(OC)cc2)c(O)c1	.	-106.2*	25.1µM*	10µM*	?	?
COc1cccc2c1O/C(=N\O)C(C(=O)Nc1ccc(C)cc1)C2 (stereo unspecified)	.	-60.1*	6.4%	.	.	.
COc1ccc(OC)c(C=C2CCc3ccccc3C2=O)c1	1.8%	-95.9*	37.2%	-22.3%	.	.
Cc1ccc(NC(=O)C2CCCN(c3nnc(C)c4c(C)n(-c5ccccc5)nc34)C2)c(Cl)c1 (stereo unspecified)	-24.1%	?	-9.7%	-24.6%	.	?
Cc1ccc2c(c1)[nH]c1c(N3CCN(Cc4ccccc4)CC3)ncnc12	?	-84.9*	.	?	16.4µM*	20.6µM*
C/C(=N\NC(=O)c1ccc(Cl)c(Cl)c1)c1ccccn1	1.26µM*	-99.5*	15.3%	?	?	5.62µM*
Cn1nc(C(F)(F)F)c(C(=O)Nc2ccc(F)cc2F)c1Oc1cccc(Cl)c1	.	-19.6	?	.	-8.0%	-2.0%
Cc1nc2ncccn2c1-c1csc(NCc2ccco2)n1	-12.4%	162.3	35.5µM*	-20.4%	-23.9%	1.7%
COc1ccc(Nc2ncc3c(n2)CCN(Cc2cccc(F)c2F)C3)c(OC)c1	-12.1%	3.4	-2.1%	-4.3%	.	8.5%[46.1 µM]
Cc1cc(C(=O)OCC(=O)Nc2ccccc2)c(C)o1	-20.1%	-11.8	13.6%	-17.5%	1.8%[46.1 µM]	2.3%[46.1 µM]
O=C(NCc1cccnc1)Nc1cccc(NC(=O)NCc2cccnc2)c1	.	11.2	18.5%	.	1.9%	-1.3%
Cc1cccc(N(C)S(=O)(=O)c2ccc(-c3cnc(C4CC4)o3)cc2)c1	.	-97.6*	?	.	.	.
Oc1cc(Nc2ccccc2)cc2cccnc12	.	-82.4*	-23.8%	.	.	.
Cc1ccc(C(=O)N2CCC(C(=O)c3ccc(F)cc3)CC2)cc1	.	-6.8	23.9%	.	.	.
COC(=O)c1ccc(CN2CCOc3ccc(CN4CCC(O)(c5cccnc5)CC4)cc3C2)cc1	-25.8%	.	17.8µM*	-25.8%	.	.
Cc1ccc(-n2c(-c3ccccc3)c[nH]c2=S)cc1	-10.8%	-74.0*	?	-19.9%	-1.6%[46.1 µM]	?
COc1ccc(S(=O)(=O)N2CCCCC2)cc1NC(=O)C1COc2ccccc2O1 (stereo unspecified)	-20.2%	-0.6	?	-14.0%	11.2µM*	?
O=C(O)/C=C\c1cnc[nH]1	.	.	.	.	4.4%	.
COC1=C(C(=O)c2ccccc2)C(=O)[C@@]2(CC=C(C)C)C[C@@H]([S+](=O)([O-])c3ccccc3)C(C)(C)[C@@]1(CC=C(C)C)C2=O	.	.	.	.	-16.6%[14.2 µM]	?
